Compound activity deposited in PubChem by National Center for Advancing Translational Sciences (NCATS).
The list is not random: actives were taken first. Their share in the collection is about 19%.
TDP1 cell CPT = growth inhibition of DT40 Tdp1-/-;hTDP1 cells with camptothecin (screen for TDP1 inhibitors). chicken DT40 Tdp1-/-;hTDP1 cells + 20 nM CPT, ATP luminescence, 48 h. Potency, µM (highest dose often 46.2 µM), for the others: top-dose activity change, negative = growth inhibition, most hits filed as inhibitors. 420,000 tested, 12% active. AID 686979; further: potency means the concentration at half of the fitted maximal effect; nearly all actives have a fitted effect of over 55% in size
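Chicken DT40 Tdp1-/- cells stably complemented with human TDP1 were seeded at 400 cells/well in medium containing 20 nM camptothecin, exposed to pin-transferred compounds, and grown at 37 °C for at least 48 hr. Viability was read as ATP luminescence.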
TDP1 cell noCPT = qHTS for Inhibitors of human tyrosyl-DNA phosphodiesterase 1 (TDP1): qHTS in cells in absence of CPT. DT40 Tdp1-/- hTDP1 cells, no CPT, ATP luminescence, 48 h. Potency, µM (titrated, usually from 46.2 µM), for the others: top-dose activity change, negative = growth inhibition, hits mostly inhibitors. 420,000 tested, 15% active. AID 686978, 2013; further: potency means the concentration at half of the fitted maximal effect; nearly all actives have a fitted effect of over 55% in size
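Luminescent ATP content (CellTiter-Glo) served as the growth readout. Knockout chicken DT40 cells expressing human TDP1 were exposed to compounds without camptothecin for a minimum 48 hr at 37 °C.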
HT1080NT lethal = kills 2HG-producing HT-1080-NT fibrosarcoma cells. Potency, µM (highest dose often 46.1 µM), without a hit: top-dose activity, negative = less viability, usual class: cytotoxic. 360,000 tested, 1.6% active. HT-1080-NT fibrosarcoma viability, CellTiter-Glo ATP luminescence, 48 h;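 further: NT is the 2HG producing partner of a matched IDH1 knockdown line; potency means the concentration at half of the fitted maximal effect; 0% = DMSO-treated cells and -100% = media-only wells without cells; nearly all actives have a fitted effect of over 55% in size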
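HT-1080-NT fibrosarcoma cells (2HG-overproducing), 750 cells/well in RPMI with 5% FBS, dosed after 2 h and incubated 48 h at 37C. CellTiter-Glo luminescence normalized to DMSO and no-cell wells; concentration-response curves fitted and classed.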
IL1B secr inh = inhibitors of inflammasome signaling (IL-1 beta secretion). THP-1 LPS/ATP IL-1B secretion, AlphaLISA, 16 h; active compounds read low. activity change, % at 57.5 µM. 360,000 tested, 4.7% active; in the data active means activity change below about -50%; inconclusive means mostly about -30% to -49%
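Secreted IL-1B measured by AlphaLISA bead assay after 16 h compound exposure of THP-1 cells; compounds (final up to 57.5 uM) added 1 h before LPS (250 ng/mL) and ATP (1.25 mM) stimulation; lower signal means less secretion.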
HT1080 IDH1KD tx = HT-1080 IDH1 knockdown cell toxicity (counter line) | HT-1080 IDH1 knockdown viability, ATP luminescence, 48 h | Potency, µM (highest dose often 46.1 µM), for inactives: at the top dose activity, negative = toxicity, usual class: cytotoxic | 360,000 tested, 2% active | AID 686971;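 further: potency means the concentration at half of the fitted maximal effect; 0% = DMSO wells and -100% = cell-free medium wells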
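Luminescent ATP read-out (CellTiter-Glo, 10 min at room temperature) after 48 h compound exposure at 37 °C gave viability of IDH1-knockdown HT-1080 cells. Activity was normalised to DMSO and cell-free wells, then fitted as concentration-response curves.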
Active calls of the source: *; ? = inconclusive; · = no result given; [ ] = another dose, or the depositor's remark. Unless noted, the call rests on the fitted dose curve; in most records, active means well fitted curve in the direction sought with a large enough effect; inconclusive means small, poorly fitted or top-dose-only effect, or another doubt; inactive means no such curve, though single readings can be large; an effect the other way counts as inactive or inconclusive. Unless noted, on the % scale 0 is the no-effect control and ±100 the full control effect.

SMILES	TDP1 cell CPT	TDP1 cell noCPT	HT1080NT lethal	IL1B secr inh	HT1080 IDH1KD tx
Cn1cccc1C(=O)N1CCC2(CC1)CN(Cc1ccc(C#N)cc1)C2	0%	-17%	·	·	·
CCNc1ncc2nc(-c3ccc(F)cc3)c(=O)n(CCOC)c2n1	-22%	-3%	·	·	·
O=[N+]([O-])c1cccnc1N1CCC(c2cc(-c3ccc(Cl)cc3Cl)n[nH]2)CC1	18µM*	21µM*	?	0	?
O=S1(=O)CC(N2CCCC2)CN1Cc1cn(Cc2ccc(Cl)cc2)nn1 (stereo unspecified)	6%	-4%	18%	14	14%
Brc1ccc(OCc2nc(-c3ccccn3)n[nH]2)cc1	?	15µM*	-27%	-13	?
Cc1cccc(NC(=O)c2sc3nc4c(cc3c2N)CCCCCC4)c1C	1.5µM*	0.65µM*	·	·	·
CCOC(=O)N1CCN(C(=O)c2cc3n(n2)C(C(F)(F)F)CC(c2ccc4c(c2)OCO4)N3)CC1 (stereo unspecified)	?	15µM*	6%	0	4%
O=C(CCN1C(=O)[C@@H]2Cc3ccccc3CN2C1=O)N[C@@H](Cc1ccccc1)C(=O)O	-12%	0%	12%	8	6%
COc1ccccc1NS(=O)(=O)c1ccc2nc(CCl)[nH]c2c1	?	?	18%	5	?
Cc1oc(-c2ccccc2Cl)nc1CSCC(=O)N1CCCC1	?	13µM*	-19%	-21	?
CC(C)c1ccc(NC(=S)N2CCCC(c3ccc(F)cc3)=N2)cc1	?	29µM*	-4%	-20	-1%
CC#CCOC(=O)c1c(C)nc2sc3c(c2c1N)CCC(O)C3 (stereo unspecified)	?	9.2µM*	23µM*	-9	?
O=C(Nc1ccc(C2=NCCN2)cc1)c1ccc(C(=O)Nc2ccc(C3=NCCN3)cc2)c([N+](=O)[O-])c1	6.5µM*	6.5µM*	-1%	-6	-8%
COc1cc2c3c(c1)c(N=NC(N)=S)c(O)n3C(C)(C)C=C2C	4.6µM*	5.2µM*	-7%	-19	-4%
Cc1ccc(N2C(=O)c3cccc4c([N+](=O)[O-])ccc(c34)C2=O)c2cccnc12	0.82µM*	0.73µM*	?	13	?
COC(=O)c1c(C)nn(-c2ccc(F)c(Cl)c2)c1-c1cc(C)on1	12µM*	5.2µM*	-15%	-3	-19%
COc1ccc(Cc2nc3ccccc3n2CC(=O)N/N=C/c2ccc(C)cc2O)cc1OC	2.1µM*	0.65µM*	-8%	27	-18%
COc1cc(/C=N/NC(=S)NCCc2ccccc2)cc(OC)c1OC	26µM*	16µM*	-6%	38	-2%
CN(C)S(=O)(=O)c1ccc(NC(=O)COC(=O)C2CC3CCCC(C2)C3=O)cc1 (stereo unspecified)	-4%	6%	-9%	4	-6%
COCc1c(C(=O)N2CCN(C3CCCCC3)CC2)cnn1-c1ncc(C)c(-c2cccs2)n1	2%[9.04 µM]	-5%	·	·	·
CC(=NNC(=O)c1ccncc1)c1ccc2ccccc2c1O	4.1µM*	4.6µM*	?	84	5.8µM*
COc1cccc(NC(=O)C2CC(=O)N=C(N)S2)c1 (stereo unspecified)	-30%	-1%	7%	9	12%
Cc1ccccc1NC(=O)NCCN1C(=O)C2C3C=CC(C3)C2C1=O (stereo unspecified)	-4%	-9%	-1%	-10	-1%
Cc1ccc(Nc2sc(C(=O)c3ccccc3)c(N)c2S(=O)(=O)c2ccccc2)c(C)c1	?	15µM*	·	·	·
CC(C)C[C@H](NC(=O)Nc1ccc2c(c1)OCCO2)C(=O)O	-2%	-3%	1%	-14	8%
O=C(NO)c1ccc(C(=O)N(C2CCCCC2)C2CCCCC2)cc1	16µM*	21µM*	?	53	?
Brc1ccc(CN2CCCCCC2)cc1	15%	11%	19%	10	16%
